PubChem BioAssay AID651784 (National Center for Advancing Translational Sciences (NCATS), 2012)
Records with an inconclusive call do not appear. Active and inactive are the calls of the source. The call rests on the fitted dose curve; in most records, active means well fitted inhibition curve with a large enough effect; inconclusive means small, poorly fitted or top-dose-only effect; inactive means no such curve, though single readings can be large or run the other way.

Experiment: Acumen qHTS Assay for Inhibitors of the mTORC1 Signaling Pathway in MEF (Tsc2-/-, p53-/-) Cells: Hit Validation;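 further: phospho-rpS6 Ser235/236 immunofluorescence normalized to propidium iodide cell count; nearly all actives have a fitted effect of over 65% in size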;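 on activity change, negative = inhibition: cells exposed to compound for 24 hours; plate controls were DMSO for no effect and 7.5 nM rapamycin control for full effect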
Details: Acumen imaging; activity change, negative = inhibition: at 37.3 µM (top of the series)
Potency means the concentration at half of the fitted maximal effect.

| Compound | Potency | activity change, negative = inhibition [%] |
| --- | --- | --- |
| Cc1nc2nncn2c(NCc2ccc(Cl)cc2)c1C | 4.14 µM (active) |  |
| c1ccc(N2CCN(c3ncnc4[nH]ncc34)CC2)cc1 |  | 6.17 |
| COc1ccc(C2Sc3ccccc3NC3=C2C(=O)c2ccccc23)c(OC)c1OC (stereo unspecified) |  | -65.9 |
| Cc1ccc(-c2noc(CCC(=O)N(C)c3ccccc3F)n2)cc1 |  | 5.93 |
| CCC1CCc2nc3sc(C(=O)Nc4ccc(C)cc4)c(N)c3cc2C1 (stereo unspecified) | 8.26 µM (active) |  |
| CCOc1cc(C2CC(=O)Nc3cc4c(cc32)OCCO4)ccc1O (stereo unspecified) |  | 3.9 |
| Cc1cccc(OCc2ccc(-c3nc(C#N)c(NCCN(C)C)o3)o2)c1 |  | 0.2 |
| COc1ccc(CCNC(=O)c2ccc3c(c2)N(Cc2ccccc2)CCS3)cc1OC | 5.21 µM (active) |  |
| N=c1n(CCN2CCCCC2)c2ccccc2n1CC(O)COc1ccc(Cl)cc1Cl (stereo unspecified) | 5.21 µM (active) |  |
| Cc1ccccc1CN1C(=O)C(O)(CC(=O)c2ccccc2)c2cc(Cl)ccc21 (stereo unspecified) |  | -65.2 |
| Cc1ccc(NC(=O)CCNS(=O)(=O)c2cccc3nonc23)cc1Cl |  | 5.73 |
| Cc1cccc(NC(=O)c2nc(S(C)(=O)=O)ncc2Cl)c1 | 2.07 µM (active) |  |
| CC(C)(C)C(=O)Nc1ccc(-c2nc3ccc(NC(=O)C(C)(C)C)cc3[nH]2)cc1 |  | -3.72 |
| Cn1nnnc1SCCCNCc1ccccc1OCc1ccc(Cl)cc1 |  | -60 |
| Cc1c(Cl)cccc1-c1ccc(C(=O)Nc2ccc3oc(-c4cccnc4)nc3c2)o1 |  | -39.9 |
| COc1ccc(S(=O)(=O)NCCc2csc3nc(-c4ccc(Cl)cc4)nn23)cc1C | 11.7 µM (active) |  |
| Cc1ccc(C(=O)Nc2c(C(=O)NCc3ccc(Cl)cc3)sc3nc(C)cc(C)c23)cc1 |  | -89.8 |
| CCn1c2ccccc2c2cc(CN3CCN(Cc4ccc(Cl)cc4)CC3)ccc21 | 14.7 µM (active) |  |
| CCCSc1oc(-c2ccco2)nc1S(=O)(=O)c1ccc(Br)cc1 |  | 4.39 |
| CC(=O)C1=C(c2ccc(Cl)c(Cl)c2)N(C(C)=O)n2cnnc2S1 | 5.21 µM (active) |  |
| COc1cc(CNc2ccc3c(c2)ncn3C(C)C)cc(OC)c1OC |  | -25.9 |
